The whole screen tested about 1,600 compounds, of which about 160 (10%) were called active. These entries were drawn from the full list. A number with no mark means an inactive call. Rule as the data show it: active = activation above about 1.3%; inactive = the rest.
Assay: nonspecific cAMP agonists in parental HEK-CNG cells, counter-screen for GalR3 antagonist project, cell-based, fluorescence, high throughput (AID 652268)
Settings: HEK293-CNG parental cells, cAMP membrane potential fluorescence; at 3 µM; hits give high values; normalised: DMSO wells 0%, forskolin wells 100%

SMILES	activation
CCc1ccc(-c2nc(SCC(=O)NC3CCCC3)n[nH]2)cc1	0.04%
C=CCC1(CC=C)CCCN1C(=O)c1cc(COc2ccc(-n3cncn3)cc2)on1	-0.46%
COc1cc(Cl)c(C)cc1NC(=O)[C@@H]1CCCN1C(=O)c1cccs1	-0.08%
Nc1nc(NCC(=O)O)nc(N2CCCCCC2)c1[N+](=O)[O-]	0.22%
c1coc(CNc2ncnc3ccccc23)c1	0%
COc1cc(NC(=O)c2cc([N+](=O)[O-])ccc2Br)ccc1NC(=O)c1ccco1	-0.55%
Cc1ccc(S(=O)(=O)N2CCN(C(=O)COC(=O)c3c(C)cc(C)cc3C)CC2)c(C)c1	0.55%
Cn1nccc1C(=O)NC1CCCc2c1cnn2-c1ccc(F)cc1F (stereo not given)	-0.59%
C#Cc1ccc(NC(=O)C2(C)CCN2C(=O)Cc2ccc(-c3ccccc3)cc2)cc1 (stereo not given)	-0.7%
CCCCNC(=O)c1ccccc1NC(=O)C1=C(C)OCCS1	-0.01%
CC(C)(CNC(=O)c1ccc(Cl)c(S(=O)(=O)N2CCc3ccccc3C2)c1)N1CCOCC1	-0.38%
CCOc1cc(C(=O)N2CCc3cc(OC)c(OC)cc3C2)ccc1OC(F)F	1.51% (active)
COc1ccc(C2Nc3ccccc3C(=O)N2c2ccc(Cl)cc2)cc1Cn1cc([N+](=O)[O-])cn1 (stereo not given)	-0.27%
Cn1cnc([N+](=O)[O-])c1Nc1ccccc1O	0.12%
CSc1nc(N(C)NC(=O)c2cccc(C)c2)c2ccccc2n1	2.12% (active)
NC(=O)c1ccc(NC(=O)COC(=O)C(Cc2ccccc2)NC(=O)c2ccccc2)cc1 (stereo not given)	-0.37%
CC(=O)N1CCCc2cc(S(=O)(=O)N3CCCC(C(=O)N4CCN(c5cccc(Cl)c5)CC4)C3)ccc21 (stereo not given)	-1.04%
CC(=O)OC(C)C[N+](C)(C)C (stereo not given)	0.43%
Cc1ccc(F)cc1NC(=O)Cc1nn(C)c(=O)c2ccccc12	0.14%
COc1ccc(CCNc2nc3ccc(C)cc3n3cnnc23)cc1OC	0.25%
Cc1nc2ccccc2cc1OCc1ccc(F)cc1	1.08%
CCNC(=S)Nc1ccc(OC(F)(F)F)cc1	-0.01%
COc1cc(C(=O)Nn2c(O)c(C3=c4ccccc4=NC3=O)sc2=S)ccc1O	-0.64%
C[C@@]12C(=O)N(c3cccc(Br)c3)C(=O)N1[C@H](c1ccc(Cl)cc1)[C@@H]1C(=O)N(C3CCCCC3)C(=O)[C@@H]12	-2.49%
Nc1ncnc2c1ncn2C1OC(CO)CC1O (stereo not given)	-0.01%

Source: PubChem BioAssay AID652268 (The Scripps Research Institute Molecular Screening Center, 2013)
